# Screening results: PubChem BioAssay, National Center for Advancing Translational Sciences (NCATS)
# This is a sample that favours compounds with a hit; in the whole collection about 10% have one here.
# 12-hLO inh – 12-hLO (ALOX12) enzyme inhibition. Potency, µM (series often up to 57.1 µM), inactives show at the highest dose activity change, negative = inhibition, actives largely listed as inhibitors. 150,000 tested, 0.12% active. purified 12-hLO, xylenol orange hydroperoxide absorbance. P18054; active = well fitted inhibition curve with a large enough effect; inconclusive = small, poorly fitted or top-dose-only effect; note: potency is the fitted concentration of half-maximal effect; nearly all actives have a fitted effect of over 55% in size
#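 Hydroperoxide formation by human 12-lipoxygenase from 40 uM arachidonic acid was followed colorimetrically via ferric-xylenol orange complex, using the 573/405 nm absorbance ratio. Enzyme concentration was 150 nM, with 30 min reaction at room temperature.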
# HPGD block – inhibitors of human 15-hydroxyprostaglandin dehydrogenase (HPGD); Potency, µM, without a hit: top-dose activity change, negative = inhibition, hits mostly inhibitors; purified HPGD, NADH fluorescence kinetic, PGE2 substrate; AID 894; 150,000 tested, 4.3% active; note: potency is the fitted concentration of half-maximal effect
# Target sequence (P15428 whole entry, looked up): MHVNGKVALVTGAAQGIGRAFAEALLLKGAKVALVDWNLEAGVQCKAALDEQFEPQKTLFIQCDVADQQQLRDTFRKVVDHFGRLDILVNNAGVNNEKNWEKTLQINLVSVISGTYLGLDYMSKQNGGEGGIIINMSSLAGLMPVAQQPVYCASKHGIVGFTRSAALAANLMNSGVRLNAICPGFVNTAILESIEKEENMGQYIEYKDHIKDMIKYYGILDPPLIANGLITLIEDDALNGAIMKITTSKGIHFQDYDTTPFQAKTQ
#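 NADH formation kinetics: reaction with 30 uM PGE2 and 1 mM NAD+ (final), 20 nM enzyme, Tris-HCl pH 8 with Tween 20, after 15 min compound preincubation at room temperature. Fluorescence change, last versus first of five reads.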
# ALDH1A1 block – ALDH1A1 (human) enzyme inhibition | P00352 | Purified ALDH1A1, NADH fluorescence, propionaldehyde substrate | Potency, µM (titrated, usually from 75.3 µM), inactives show at the highest dose activity, negative = inhibition, actives largely listed as inhibitors | 220,000 tested, 7.3% active | AID 1030;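 note: potency is the fitted concentration of half-maximal effect; plate controls were no enzyme wells and a reference inhibitor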
# Target sequence (P00352 whole entry, looked up): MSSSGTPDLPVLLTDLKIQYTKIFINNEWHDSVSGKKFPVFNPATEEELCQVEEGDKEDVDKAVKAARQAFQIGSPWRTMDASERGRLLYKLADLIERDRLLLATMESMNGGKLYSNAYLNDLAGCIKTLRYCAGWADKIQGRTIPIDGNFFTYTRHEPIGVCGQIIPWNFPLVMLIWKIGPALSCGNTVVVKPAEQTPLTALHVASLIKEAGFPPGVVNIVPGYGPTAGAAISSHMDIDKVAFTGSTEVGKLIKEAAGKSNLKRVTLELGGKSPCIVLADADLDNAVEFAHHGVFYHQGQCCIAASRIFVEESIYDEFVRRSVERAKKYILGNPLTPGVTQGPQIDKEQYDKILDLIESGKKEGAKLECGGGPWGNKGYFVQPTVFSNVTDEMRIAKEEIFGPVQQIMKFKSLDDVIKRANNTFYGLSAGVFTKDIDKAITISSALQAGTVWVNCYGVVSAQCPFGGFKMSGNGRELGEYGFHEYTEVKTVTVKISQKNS
# Lamin A splicing – LMNA splicing modulation; HeLa LMNA splicing GFP/RFP minigene ratio, 48 h; Potency, µM (series often up to 46.1 µM), inactives show at the highest dose ratio change, negative = inhibition, hits mostly inhibitors; 200,000 tested, 0.01% active; active = well fitted inhibition curve with a large enough effect in the signal ratio, with a control signal flat, not every such curve was filed as active; inconclusive = small, poorly fitted or top-dose-only effect, or effect the other way, or a change in a side signal; the % refers to the signal ratio; note: potency is the fitted concentration of half-maximal effect
#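 Read-out is the ratio of GFP to DsRed2 object intensity, acquired by 488 nm laser-scanning cytometry on HeLa lamin A-EGFP minigene reporter cells. Compound incubation 48 hrs at 37 °C in Opti-MEM with 2% FBS; DMSO 0.5% final.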
# PNC inhibitor – blocks assembly of the perinucleolar compartment | PC3M PTB-GFP, PNC prevalence imaging, 16 h; stronger effect = lower value | activity change (PNC), negative = inhibition, % at 10 µM | 140,000 tested, 3.1% active;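 active = readout at or below -70, meaning at least 70% loss of cells showing the perinucleolar compartment, a nuclear body marking cancer cells; inconclusive = readout between -30 and a set limit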;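 note: plate controls were DMSO wells for no effect and camptothecin positive control wells for full effect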
#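 Compounds are pinned in duplicate onto adhered PC3M cells stably expressing GFP-tagged PTB and incubated 16 h at 37 C. Cells are then fixed, nuclei stained with Hoechst, and PNC-positive cells counted.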
# Active calls of the source: *; ? = inconclusive; nt = no result given; [ ] = remark or other dose. Unless noted, calls come from the whole dose curve; as a rule, active = well fitted inhibition curve with a large enough effect (not every such curve was filed as active); inconclusive = small, poorly fitted or top-dose-only effect, or another doubt; inactive = no such curve, though single readings can be large or run the other way. Unless noted, % is set by controls: 0 for no effect and ±100 for the full control effect.
SMILES,12-hLO inh,HPGD block,ALDH1A1 block,Lamin A splicing,PNC inhibitor
CCCCC(=O)Nc1nnc(S(=O)(=O)N(C)Cc2ccccc2)s1,nt,nt,nt,14.9%[46 µM],nt
Cn1c(=O)n2n(c1=O)[C@H]1[C@H](O)[C@H]3O[C@@H]3/C(=N/OCc3ccccc3)[C@@H]1CC2,nt,nt,11.6%[13.5 µM],nt,nt
CC(C)C(=O)Nc1nnc2n1CCS2,nt,nt,nt,-21.3%[46 µM],nt
Cc1ccccc1-n1c(=O)cc(N2CCc3ccccc32)[nH]c1=O,3.5%,-20.8%,?,-12.9%,-108.4*
Cc1cccc(NC(=O)C(c2ccccc2Cl)N2CCOCC2)c1 (configuration not stated),nt,nt,25.1µM*,nt,nt
O=C(COC(=O)CNS(=O)(=O)c1ccc2ccccc2c1)Nc1ccccc1Sc1ccccc1,-4.3%,-7.8%,17.8µM*,6.2%,50.0
O=C(COc1cccnc1[N+](=O)[O-])c1c[nH]c2ccccc12,nt,nt,?,-3.5%[46 µM],nt
COc1ccc(OC)c(-n2c(-c3cccc(O)c3)n[nH]c2=S)c1,-8.1%,?,10µM*,11.8%,?
COc1ccccc1NC(=O)CSc1nnc(-c2nonc2NC(C)=O)n1-c1ccccc1,nt,nt,nt,14.3%[46 µM],nt
C/C(=N/NC(=O)c1cccc(C)c1)c1c(O)cc(C)oc1=O,-2.6%,-25.3%,31.6µM*,-9.4%,-100.0*
O=C1NC2(CCCCC2)Oc2ccccc21,2.6%,-11.8%,15.8µM*,-0.8%,27.9
O=C(CSc1nnnn1C1CCCC1)NCc1ccc2c(c1)OCO2,-3.1%,1.3%,20µM*,1.8%,?
c1ccc(OCc2nnc3sc(C4COc5ccccc5O4)nn23)cc1 (configuration not stated),-3.1%,7.08µM*,10µM*,-0.6%,3.4
CC(C)c1ccc(O)c(NC(=O)c2cccnc2)c1,-2.4%,-8.8%,2.4%,-4.8%,-13.9
CCNC(=O)COC(=O)/C=C/c1cccc([N+](=O)[O-])c1,nt,nt,-5.6%,-22.7%[46 µM],nt
c1ccc(-c2ccc(N3CCCC4(CCNCC4)C3)cc2)cc1,1.8%,?,?,nt,nt
COc1ccc(NC(=O)c2sc3nc4n(c(=O)c3c2C)CCC4)c(OC)c1,nt,nt,nt,-5.3%[46 µM],nt
Cc1ccc(OCC(=O)Nc2cccc(OCc3cc(=O)n4cccc(C)c4n3)c2)cc1C,nt,nt,nt,12.1%[46 µM],nt
CCOc1ccc(-c2csc(N)c2C(=O)OC)cc1,-11.6%,14.1µM*,22.4µM*,-12.0%,47.4
O=C1c2sc3nc4ccccc4n3c2C(=O)N1c1ccccc1Cl,-11.9%,14.1µM*,15.8µM*,-0.1%,20.0
CC(C)c1ccc(NC(=S)NNC(=O)c2cccs2)cc1,nt,nt,20µM*,nt,nt
Cc1ccc(C2CC(=O)C=C(Nc3ccc(Cl)cc3)C2)cc1 (configuration not stated),-0.2%,-19.1%,-2.6%,?,28.7
COc1cc(S(=O)(=O)NCC2CCCO2)ccc1Br (configuration not stated),7.5%,-12.4%,-6.3%,-11.0%,-112.1*
CN(C)c1ccc(C2N(c3ccc(Cl)cc3)C(=O)C3CCCN32)cc1 (configuration not stated),3.5%,-15.7%,0.794µM*,0.2%,-14.2
Cc1c(CCNC(=O)C(C)(C)C)sc2nc(-c3ccc(F)cc3)nn12,nt,nt,nt,-3.7%[46 µM],nt
SMILES,12-hLO inh,HPGD block,ALDH1A1 block,Lamin A splicing,PNC inhibitor
COc1ccc(-n2ncc(C(=O)NCc3ccccc3)c2C2CCN(C(=O)OC(C)(C)C)CC2)cc1,nt,nt,nt,-2.0%[46 µM],nt
Cc1nn(-c2cccc(C(F)(F)F)c2)c(Cl)c1/C=N/Nc1cccc(C(=O)O)c1,-18.8%,-26.8%,-5.3%,?,-19.0
O=C(Cc1cccc2ccccc12)Nc1ccc(-c2cc3ccccc3oc2=O)cc1,1.3%,?,?,-5.3%,-82.9*
Clc1nssc1=Nc1ccccc1,nt,nt,1.58µM*,nt,nt
CCOC(=O)CSc1nnc(CNC(=O)c2cccs2)n1-c1cccc(C)c1,1.5%,-4.0%,16.6%,-2.1%,12.5
COc1ccc(C2C(=O)c3ccccc3C2=Nc2ccc(Br)cc2)cc1 (configuration not stated),6.2%,7.08µM*,28.2µM*,3.0%,67.1
c1ccc(Nc2nc(N3CCOCC3)nc(N3CCOCC3)n2)cc1,2.3%,-0.4%,2.4%,?,-4.8
COc1cc2nc(N3CC=[N+](C(=O)c4ccco4)CC3)nc(N)c2cc1OC,-4.8%,nt,nt,nt,nt
Clc1c(-c2nnc3n2CCC3)sc2ccccc12,-0.3%,28.2µM*,?,4.1%,33.6
O=C(CCc1nc(-c2ccccc2)no1)NCCc1ccccc1,5.9%,-23.6%,5.9%,4.3%,36.6
CN1CCN(C(=O)NC2CCCCC2)CC1,-3.4%,-6.6%,?,-8.6%,?
CS(=O)(=O)Nc1cccc(-c2ccc3ncnc(NCc4cccnc4)c3c2)c1,1.8%,25.1µM*,6.1%,-4.4%,nt
COc1ccccc1N(O)C1CC(=O)N(c2ccc(F)cc2)C1=O (configuration not stated),-22.6%,22.4µM*,1.26µM*,-9.7%,32.4
Cc1cc(Cl)ccc1NC(=O)CCC(=O)O,-0.3%,4.4%,2.1%,-4.5%,-83.5*
Cc1ccc(S(=O)(=O)NCCCC(=O)C=[N+]=[N-])cc1,-5.1%,-3.9%,12.6µM*,-0.9%,-108.7*
C/C(N)=C(/C#N)C(=O)CSc1nnc(Nc2ccccc2)s1,nt,nt,1.1%,3.1%[9.22 µM],nt
Cc1ccc(SCc2[nH]nc3c2C(c2ccc(C)o2)C(C#N)=C(N)O3)cc1 (configuration not stated),?,?,?,?,10.4
COc1cc(C2=NOC(C(=O)NCc3ccco3)C2)cc(OC)c1OC (configuration not stated),5.9%,-1.8%,6.4%,?,?
CCCCOc1ccc(C(=O)Nc2ccc3c(c2)CCCN3S(=O)(=O)c2ccc(C)cc2)cc1,nt,nt,nt,6.3%[46 µM],nt
CCN(C(=O)CSc1nc2nc(C)cc(C)n2n1)c1cccc(C)c1,-6.9%,25.1µM*,?,10.3%,13.1
CCCN(C(=O)CCl)C1=CCCCC1,nt,nt,0.708µM*,nt,nt
CCOC(=O)N1CCN(S(=O)(=O)c2ccc3c(c2)oc(=O)n3C)CC1,-2.0%,2.5%,-0.5%,5.1%,-80.5*
CCC(C)NC(=O)C1CCN(c2nc(C)cc(C)n2)CC1 (configuration not stated),-1.7%,-24.4%,?,11.7%,15.1
CCOC(=O)/C(=C\C=C1/Sc2ccccc2N1CC)C(C)=O,-2.7%,-13.2%,-3.1%,10.0%,7.8
COC(=O)c1onc(-c2c(Cl)cccc2Cl)c1C(=O)OC,nt,nt,3.0%,nt,nt
COc1ccc(-n2c(/C=C/c3cccc4ccccc34)nc3ccccc3c2=O)cc1Cl,nt,nt,nt,-2.3%[46 µM],nt
